# Screens as filed in PubChem BioAssay.
# RGS4-Gao reg – modulates binding of RGS4 to human Galphao | 220,000 compounds, 0.33% hits | P09471 | binding response (% of control), % at 10 µM | Multiplexed bead flow cytometry; actives lie on both sides | AID 1415; in the data active means binding response below about 49% or above about 150%; inactive means in between;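 further: fluorescent Galphao activated with aluminum fluoride binding bead-coupled RGS4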
# RGS8-Gao reg – human RGS8-Galphao interaction regulation. P09471. multiplexed bead flow cytometry, RGS8-Galphao binding; actives lie on both sides. response (percent of control binding), % at 10 µM. 220,000 compounds, 0.34% hits. AID 1423; in the data active means response below about 60% or above about 140%; inactive means in between;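 further: Galphao activated as the GDP aluminium fluoride complex binding bead-coupled RGS8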
# Avidin bead fluor – avidin bead compound fluorescence profile | Avidin beads, compound fluorescence 488/530 nm, flow cytometry; active compounds read high | fluorescence (KMESF) at 10 µM | 220,000 compounds, 0.38% hits; in the data active means fluorescence above about 47
# RGS16-Gao – modulates binding between human RGS16 and Galphao. binding response (% of control), % at 10 µM. 220,000 compounds, 0.38% hits. O15492+P09471. bead-based flow cytometry RGS16-Galphao binding, fluorescence; actives lie on both sides;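 further: Galphao activated by GDP with aluminum fluoride before binding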
# Target sequence (O15492 whole entry, looked up): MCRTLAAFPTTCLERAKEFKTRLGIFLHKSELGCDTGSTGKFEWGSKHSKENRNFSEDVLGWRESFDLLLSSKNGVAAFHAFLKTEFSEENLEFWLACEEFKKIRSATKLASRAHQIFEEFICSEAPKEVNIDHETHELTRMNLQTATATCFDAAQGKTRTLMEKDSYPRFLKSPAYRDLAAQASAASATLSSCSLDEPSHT
# Target sequence (P09471 whole entry, looked up): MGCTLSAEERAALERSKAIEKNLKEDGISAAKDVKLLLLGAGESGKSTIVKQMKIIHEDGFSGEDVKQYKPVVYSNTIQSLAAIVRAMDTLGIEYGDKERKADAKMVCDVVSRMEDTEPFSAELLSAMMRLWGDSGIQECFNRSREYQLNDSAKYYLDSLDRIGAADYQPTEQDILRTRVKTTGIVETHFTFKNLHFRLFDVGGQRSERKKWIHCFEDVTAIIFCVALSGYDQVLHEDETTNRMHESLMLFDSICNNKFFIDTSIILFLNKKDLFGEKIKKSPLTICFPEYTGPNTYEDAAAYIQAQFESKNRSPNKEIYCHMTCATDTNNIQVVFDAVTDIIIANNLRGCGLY
# RGS7-Gao – regulators of human RGS7-Galphao interaction | P09471 | Multiplexed bead flow cytometry, RGS7-Galphao binding; actives lie on both sides | binding response (% of control), % at 10 µM | 220,000 compounds, 0.35% hits | AID 1439; in the data active means binding response below about 49% or above about 150%; inconclusive means no clear call, values can overlap the other calls; inactive means in between;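 further: fluorescent Galphao held in activated GDP-AlF4 state binding bead-coupled RGS7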
# GSH fluor – GSH bead compound fluorescence profile | GSH beads flow cytometry, compound fluorescence 488/530 nm; active compounds read high | fluorescence (KMESF) at 10 µM | 190,000 compounds, 0.25% hits; in the data active means fluorescence above about 89;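 further: glutathione beads carrying GST-tagged Bcl family fusion proteins plus one bare bead set; values are compound well signal with DMSO vehicle wells as background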
# RGS-Gao – RGS4-Galphao interaction regulator (human); multiplexed bead flow cytometry, RGS–Galpha-o binding; RGS4–Galpha-o binding response, % at 10 µM; shares compounds with RGS16-Gao; 1,600 compounds, 99% hits;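 further: fluorescently labeled Galpha-o bound to GDP with aluminium fluoride binding biotinylated RGS beads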
# Avidin counter – interferes with biotinylated probe binding to avidin beads; inhibition, % at 10 µM; streptavidin beads, fluorescein-biotin binding, flow cytometry; shares compounds with RGS16-Gao; 1,700 tested, under 10 active;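 active means inhibition above 50%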;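 further: median green fluorescence of gated singlet beads compared with DMSO control wells; 0% = DMSO wells and 100% = complete loss of bead fluorescence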
# RGS8-Gao single – confirmation of regulators of human RGS8-Galphao interaction; shares compounds with RGS16-Gao; bead-based flow cytometry RGS8-Galphao binding, fluorescence; actives lie on both sides; binding response (% of control), % at 10 µM; 1,700 compounds, 3% hits; in the data active means binding response below about 72% or above about 130%; inactive means in between;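 further: Galphao activated as GDP AlF4 complex before binding bead RGS8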
# RGS7-Gao single – confirmation of regulators of human RGS7-Galphao interaction; shares compounds with RGS16-Gao; bead-based flow cytometry RGS7-Galphao binding; actives lie on both sides; response (percent of control binding), % at 10 µM; 1,700 compounds, 7.8% hits; AID 1837; in the data active means response below about 75% or above about 130%; inactive means in between;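 further: fluorescent Galphao activated with GDP and aluminum fluoride binding bead-coupled RGS7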
# RGS16-Gao single – confirmation of regulators of human RGS16-Galphao interaction; shares compounds with RGS16-Gao; bead-based flow cytometry, RGS16-Galphao binding; actives lie on both sides; response (% of control binding), % at 10 µM; 1,700 compounds, 4% hits; AID 1838; in the data active means response below about 74% or above about 130%; inactive means in between;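 further: Galphao activated as the GDP aluminium fluoride complex binding bead-coupled RGS16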
# RGS4-Gao single – confirmation of regulators of human RGS4-Galphao interaction. binding response (% of control), % at 10 µM. RGS4-Galphao binding, multiplexed bead flow cytometry; actives lie on both sides. 1,700 compounds, 4% hits. shares compounds with RGS16-Gao; in the data active means binding response below about 74% or above about 130%; inactive means in between
# RGS19-Gao conf – confirmation of regulators of human RGS19-Galphao interaction | shares compounds with RGS16-Gao | bead-based flow cytometry RGS19-Galphao binding; actives lie on both sides | response (percent of control binding), % at 10 µM | 1,700 compounds, 5% hits | AID 1841; in the data active means response below about 50% or above about 160%; inactive means in between;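 further: 100% = no compound control and 0% = blank background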
# Numbers without * were called inactive; ? = inconclusive; nt = not tested or not shown; [ ] = another dose, or the depositor's remark. A selection: hits, their analogues and other compounds. The true share with any hit is near 1.2%. Unless noted, how the calls were made is not given here.
SMILES,RGS4-Gao reg,RGS8-Gao reg,Avidin bead fluor,RGS16-Gao,RGS7-Gao,GSH fluor,Avidin counter,RGS8-Gao single,RGS7-Gao single,RGS16-Gao single,RGS4-Gao single,RGS19-Gao conf,others
CCN(CC)S(=O)(=O)c1ccc(N2CCCC2)c(C(=O)OCC(=O)N2CCCC2)c1,100,98,24,98,99,12,nt,nt,nt,nt,nt,nt,
O=C(Nc1ccccc1)N1CCCC1,nt,nt,nt,nt,nt,41,2,97,97,98,96,88,
CCCCOc1ccc(C(=O)N/C(=C/C=C/c2ccccc2)C(=O)NCCO)cc1,101,101,4,104,99,9,nt,nt,nt,nt,nt,nt,
Cc1nn(-c2ncc(C(F)(F)F)cc2Cl)c(=O)n1-c1ccc(F)cc1,99,96,10,98,95,17,nt,nt,nt,nt,nt,nt,
Cc1ccc(N=N/C(=C\O)C(=O)c2ccc(Cl)cc2)cc1,42*,59*,15,43,45*,6,-2,99,98,102,102,111,
CC1=C(C(=O)Nc2ccc(F)c(F)c2)C(c2cccs2)NC(=S)N1 (stereo not given),102,103,2,108,102,6,nt,nt,nt,nt,nt,nt,
O=C(N/N=C/c1cc([N+](=O)[O-])ccc1O)c1cc(-c2ccccc2)nc2ccccc12,54,67,2,34,42*,11,0,99,97,98,101,92,RGS-Gao=54*
CSCc1cc(N(C)C)nc(SCc2ccc(Cl)c(Cl)c2)n1,103,102,11,102,99,37,nt,nt,nt,nt,nt,nt,
CS(=O)(=O)Nc1ccc(C(=O)Nc2ccccc2Sc2ccccc2)cc1,104,104,16,111,103,10,nt,nt,nt,nt,nt,nt,
CCOC(=O)N1CCN(C(=O)CCCn2c(=S)[nH]c3ccccc3c2=O)CC1,nt,nt,nt,nt,nt,45,0,102,98,107,103,102,
O=C(Cc1ccccc1)Nc1c[nH]c(=O)[nH]c1=O,101,101,11,98,99,12,nt,nt,nt,nt,nt,nt,
COc1ccc(Oc2c(O)c3ccccc3n(C)c2=O)cc1,9.1*,9.0*,-2,-92,17*,11,-3,99,97,97,97,101,
C/C(=N/NC(=O)Cc1cccn1C)c1ccccc1,71,47*,2,49,46*,22,0,101,94,102,100,92,RGS-Gao=71*
CC(=O)N1C(Nc2ccc(Cl)cc2)CCN1c1ccccc1 (stereo not given),nt,nt,nt,nt,nt,16,-1,102,98,98,101,88,
Cc1[nH]n(-c2ccccc2)c(=S)c1C=Nc1ccc([N+](=O)[O-])cc1,86,74,3,9.8*,116,7,nt,nt,nt,nt,nt,nt,RGS-Gao=86*
COCC(=O)Nc1ccc(OC)c(Cl)c1,98,52*,3,98,53,19,-1,101,98,100,101,97,RGS-Gao=98*
CCCC(=O)NC(=S)Nc1cccc(C(C)=O)c1,114,145*[activator],14,326,119,36,1,100,100,100,100,98,RGS-Gao=114*
O=C(NC1CCCCC1)c1cc2ccccc2cc1O,94,92,3,87,?,nt,nt,nt,nt,nt,nt,nt,
COc1ccc(-c2c(C#N)c(C)nc3c2C(=O)c2ccccc2-3)cc1,101,103,39,100,98,14,nt,nt,nt,nt,nt,nt,
COc1cc(C)ccc1S(=O)(=O)n1nc(C)cc1C,101,99,11,101,86,11,nt,nt,nt,nt,nt,nt,
CC(C)(C)OC(=O)N1CCC(c2cc(=O)n3[nH]c(-c4ccc(Cl)cc4)cc3n2)CC1,33*,47*,0,6,44*,23,-2,102,95,101,99,88,
CC1=C(C(=O)Nc2ccc(C)cc2)C(c2cccs2)NC(=S)N1 (stereo not given),54,67,7,49,46*,15,-2,110,105,112,104,118,RGS-Gao=54*
Cn1c(=O)c(C(=O)COc2ccc(F)cc2Cl)c(N)n(Cc2ccccc2)c1=O,104,101,17,103,103,19,nt,nt,nt,nt,nt,nt,
